Test in all cases: DAPPL (digital affinity profiling via proximity ligation, sequencing); 10 mM Tris-HCl pH 7.5, 50 mM NaCl, 1 mM DTT, 4% glycerol, room temperature, 30 min; GST-TFs on glutathione beads, 16-mer random dsDNA library, 0.1% formaldehyde crosslink after washing; high values mean tight binding
In assay [1] the target is T1, FLI1 (Homo sapiens, UniProt Q01543 1-452).
T1 sequence: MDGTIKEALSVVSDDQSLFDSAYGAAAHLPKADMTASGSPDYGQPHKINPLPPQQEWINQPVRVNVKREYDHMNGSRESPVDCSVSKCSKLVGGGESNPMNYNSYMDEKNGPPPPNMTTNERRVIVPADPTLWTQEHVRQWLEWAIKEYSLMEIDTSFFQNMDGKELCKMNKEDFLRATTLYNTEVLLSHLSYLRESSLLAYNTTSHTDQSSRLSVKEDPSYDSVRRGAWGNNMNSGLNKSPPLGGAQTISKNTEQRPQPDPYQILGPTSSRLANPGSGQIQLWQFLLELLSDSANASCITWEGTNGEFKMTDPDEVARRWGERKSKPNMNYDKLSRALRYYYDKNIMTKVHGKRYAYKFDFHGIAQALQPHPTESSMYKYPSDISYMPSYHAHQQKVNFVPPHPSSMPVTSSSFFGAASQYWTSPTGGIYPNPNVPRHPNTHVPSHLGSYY
To be noted: protein: recombinant; tags: N-terminal GST; dsDNA, one strand shown. A digest of the protocol: (§1)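 Pools were built from human transcription factors expressed in yeast as GST fusions, captured on glutathione beads and DNA-barcoded, along with a tag-only sample. Incubation with 200 nmole of a 16-mer random double-stranded DNA library lasted 30 min at room temperature in Tris/NaCl/DTT/glycerol buffer, and was followed by washing, 0.1% formaldehyde crosslinking, proximity ligation, PCR amplification and Illumina NextSeq500 sequencing. Binding signal is the quotient of each hexamer's read frequency for a factor and its frequency for the tag-only sample.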

The target in assay [2] is T2, ELK1 (Homo sapiens, UniProt P19419 1-428).
T2 sequence: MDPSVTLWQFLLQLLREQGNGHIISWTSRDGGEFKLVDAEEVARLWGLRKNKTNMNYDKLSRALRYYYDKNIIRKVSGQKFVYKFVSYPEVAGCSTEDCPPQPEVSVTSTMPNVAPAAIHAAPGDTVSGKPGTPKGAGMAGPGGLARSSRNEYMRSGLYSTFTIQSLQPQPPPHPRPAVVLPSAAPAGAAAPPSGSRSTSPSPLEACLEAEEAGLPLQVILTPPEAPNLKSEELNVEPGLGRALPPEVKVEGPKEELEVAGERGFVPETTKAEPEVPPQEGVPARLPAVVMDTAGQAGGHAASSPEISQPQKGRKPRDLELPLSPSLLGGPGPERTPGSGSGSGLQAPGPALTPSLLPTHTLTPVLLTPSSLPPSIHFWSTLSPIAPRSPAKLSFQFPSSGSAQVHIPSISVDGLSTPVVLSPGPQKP
To be noted: protein: recombinant; tags: N-terminal GST; dsDNA, one strand shown. The essentials: as §1

For assay [3], the target named is T3, GABPA (Homo sapiens, UniProt Q06546 1-454).
T3 sequence: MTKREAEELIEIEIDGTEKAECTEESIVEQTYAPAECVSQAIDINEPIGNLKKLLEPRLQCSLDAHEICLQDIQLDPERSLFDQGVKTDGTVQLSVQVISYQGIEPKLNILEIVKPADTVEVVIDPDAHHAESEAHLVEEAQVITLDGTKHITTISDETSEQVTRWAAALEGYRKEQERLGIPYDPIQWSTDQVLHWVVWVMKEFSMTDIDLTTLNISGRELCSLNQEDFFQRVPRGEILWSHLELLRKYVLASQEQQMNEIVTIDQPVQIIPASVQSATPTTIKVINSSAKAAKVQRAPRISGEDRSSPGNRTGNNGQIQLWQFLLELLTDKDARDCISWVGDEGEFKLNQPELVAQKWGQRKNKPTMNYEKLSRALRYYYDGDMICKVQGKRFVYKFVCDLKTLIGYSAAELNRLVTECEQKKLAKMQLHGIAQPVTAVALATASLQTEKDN
Particulars: protein: recombinant; tags: N-terminal GST; dsDNA, one strand shown. The essentials:
as §1

For assay [4], the target named is T4, ERG (Homo sapiens, UniProt P11308 1-479).
T4 sequence: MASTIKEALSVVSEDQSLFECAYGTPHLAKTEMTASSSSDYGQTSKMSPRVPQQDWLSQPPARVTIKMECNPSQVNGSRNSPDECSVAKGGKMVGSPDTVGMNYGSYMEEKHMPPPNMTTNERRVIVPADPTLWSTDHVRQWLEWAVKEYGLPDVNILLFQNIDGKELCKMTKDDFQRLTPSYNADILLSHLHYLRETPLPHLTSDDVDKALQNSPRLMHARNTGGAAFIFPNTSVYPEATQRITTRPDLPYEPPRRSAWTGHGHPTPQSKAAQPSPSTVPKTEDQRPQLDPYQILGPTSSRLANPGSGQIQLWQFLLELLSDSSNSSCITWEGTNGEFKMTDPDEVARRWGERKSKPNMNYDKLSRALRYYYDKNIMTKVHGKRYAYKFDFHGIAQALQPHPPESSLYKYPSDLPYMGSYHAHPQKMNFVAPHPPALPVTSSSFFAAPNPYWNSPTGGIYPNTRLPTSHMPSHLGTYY
Particulars: protein: recombinant; tags: N-terminal GST; dsDNA, one strand shown. The essentials: as §1

The target in assay [5] is ELF1 (Homo sapiens, UniProt P32519 1-619). Particulars: protein: recombinant; tags: N-terminal GST; dsDNA, one strand shown. A digest of the protocol:
as §1

Assay [6] has as its target T5, EHF (Homo sapiens, UniProt Q9NZC4 1-300).
T5 sequence: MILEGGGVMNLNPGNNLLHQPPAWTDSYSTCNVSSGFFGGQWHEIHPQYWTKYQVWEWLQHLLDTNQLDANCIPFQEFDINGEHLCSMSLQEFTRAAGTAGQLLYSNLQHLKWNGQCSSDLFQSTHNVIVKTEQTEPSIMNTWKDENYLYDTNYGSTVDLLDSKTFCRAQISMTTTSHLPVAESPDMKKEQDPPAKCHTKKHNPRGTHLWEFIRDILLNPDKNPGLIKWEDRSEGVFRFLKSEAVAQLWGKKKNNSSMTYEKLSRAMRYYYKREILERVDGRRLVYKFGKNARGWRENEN
To be noted: protein: recombinant; tags: N-terminal GST; dsDNA, one strand shown. The essentials: as §1

Assay [7] concerns the target SPI1 (Homo sapiens, UniProt P17947 1-270). Particulars: protein: recombinant; tags: N-terminal GST; dsDNA, one strand shown. The essentials:
as §1

For assay [8], the target named is SPIB (Homo sapiens, UniProt Q01892 1-262). To be noted: protein: recombinant; tags: N-terminal GST; dsDNA, one strand shown. A digest of the protocol:
as §1

For assay [9], the target named is T6, ELK3 (Homo sapiens, UniProt P41970 1-407).
T6 sequence: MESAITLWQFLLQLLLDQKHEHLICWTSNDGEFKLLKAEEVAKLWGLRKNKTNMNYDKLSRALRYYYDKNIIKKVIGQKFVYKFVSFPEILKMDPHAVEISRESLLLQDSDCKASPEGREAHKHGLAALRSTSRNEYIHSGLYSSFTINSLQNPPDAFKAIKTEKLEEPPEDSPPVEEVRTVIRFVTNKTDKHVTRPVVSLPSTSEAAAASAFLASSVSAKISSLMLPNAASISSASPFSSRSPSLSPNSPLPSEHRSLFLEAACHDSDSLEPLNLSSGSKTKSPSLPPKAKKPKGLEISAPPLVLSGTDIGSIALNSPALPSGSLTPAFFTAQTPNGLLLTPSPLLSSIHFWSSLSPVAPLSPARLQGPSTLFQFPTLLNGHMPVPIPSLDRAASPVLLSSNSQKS
Particulars: protein: recombinant; tags: N-terminal GST; dsDNA, one strand shown. The essentials:
as §1

The target in assay [10] is T7, FEV (Homo sapiens, UniProt Q99581 1-238).
T7 sequence: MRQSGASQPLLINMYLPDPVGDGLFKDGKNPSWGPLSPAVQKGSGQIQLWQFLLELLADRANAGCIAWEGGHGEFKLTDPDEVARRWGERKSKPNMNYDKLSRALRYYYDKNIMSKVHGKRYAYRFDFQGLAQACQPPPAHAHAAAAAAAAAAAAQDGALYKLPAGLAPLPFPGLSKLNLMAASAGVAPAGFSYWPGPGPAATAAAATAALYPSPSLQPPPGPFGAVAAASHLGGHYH
To be noted: protein: recombinant; tags: N-terminal GST; dsDNA, one strand shown. The essentials:
as §1

Assay [11] concerns the target ETV5 (Homo sapiens, UniProt P41161 1-510). Particulars: protein: recombinant; tags: N-terminal GST; dsDNA, one strand shown. The essentials:
as §1

For assay [12], the target named is HSF1 (Homo sapiens, UniProt Q00613 1-529). Particulars: protein: recombinant; tags: N-terminal GST; chain copies: 3; dsDNA, one strand shown. The essentials:
as §1

In assay [13] the target is T8, SPIC (Homo sapiens, UniProt Q8N5J4 1-248).
T8 sequence: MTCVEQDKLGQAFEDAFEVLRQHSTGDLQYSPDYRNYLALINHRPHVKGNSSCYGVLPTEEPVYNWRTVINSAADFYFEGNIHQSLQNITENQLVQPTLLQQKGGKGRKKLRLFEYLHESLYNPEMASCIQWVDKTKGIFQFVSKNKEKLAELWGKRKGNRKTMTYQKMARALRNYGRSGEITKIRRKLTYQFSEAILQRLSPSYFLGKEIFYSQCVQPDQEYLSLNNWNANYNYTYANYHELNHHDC
Particulars: protein: recombinant; tags: N-terminal GST; dsDNA, one strand shown. A digest of the protocol: as §1

The target of assay [14] is ELF4 (Homo sapiens, UniProt Q99607 1-663). To be noted: protein: recombinant; tags: N-terminal GST; dsDNA, one strand shown. The essentials:
as §1

Assay [15] addresses T9, ELK4 (Homo sapiens, UniProt P28324-2 1-405).
T9 sequence: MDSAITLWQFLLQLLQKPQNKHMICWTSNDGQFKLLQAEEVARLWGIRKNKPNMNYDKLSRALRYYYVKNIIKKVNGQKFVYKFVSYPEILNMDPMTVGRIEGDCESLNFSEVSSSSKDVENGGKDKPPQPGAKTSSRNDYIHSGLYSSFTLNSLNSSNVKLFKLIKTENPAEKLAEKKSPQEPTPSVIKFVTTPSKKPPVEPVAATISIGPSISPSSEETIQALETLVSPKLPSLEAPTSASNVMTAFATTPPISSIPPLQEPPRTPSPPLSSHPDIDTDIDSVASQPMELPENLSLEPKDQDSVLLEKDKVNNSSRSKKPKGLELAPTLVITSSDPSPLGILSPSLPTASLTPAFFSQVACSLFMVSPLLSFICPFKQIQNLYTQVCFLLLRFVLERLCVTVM
To be noted: protein: recombinant; tags: N-terminal GST; dsDNA, one strand shown. A digest of the protocol: as §1

Assay [16] has as its target T10, ETV2 (Homo sapiens, UniProt O00321 1-342).
T10 sequence: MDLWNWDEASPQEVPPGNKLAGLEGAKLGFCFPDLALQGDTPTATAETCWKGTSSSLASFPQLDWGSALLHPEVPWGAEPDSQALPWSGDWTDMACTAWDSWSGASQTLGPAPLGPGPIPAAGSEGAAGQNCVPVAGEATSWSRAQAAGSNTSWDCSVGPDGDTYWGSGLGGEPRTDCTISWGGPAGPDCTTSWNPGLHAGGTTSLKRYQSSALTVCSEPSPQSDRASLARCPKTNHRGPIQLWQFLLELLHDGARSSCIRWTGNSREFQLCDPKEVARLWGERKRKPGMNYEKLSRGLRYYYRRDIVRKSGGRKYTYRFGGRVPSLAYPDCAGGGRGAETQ
To be noted: protein: recombinant; tags: N-terminal GST; dsDNA, one strand shown. The essentials:
as §1

In assay [17] the target is T11, ELF3 (Homo sapiens, UniProt P78545 1-371).
T11 sequence: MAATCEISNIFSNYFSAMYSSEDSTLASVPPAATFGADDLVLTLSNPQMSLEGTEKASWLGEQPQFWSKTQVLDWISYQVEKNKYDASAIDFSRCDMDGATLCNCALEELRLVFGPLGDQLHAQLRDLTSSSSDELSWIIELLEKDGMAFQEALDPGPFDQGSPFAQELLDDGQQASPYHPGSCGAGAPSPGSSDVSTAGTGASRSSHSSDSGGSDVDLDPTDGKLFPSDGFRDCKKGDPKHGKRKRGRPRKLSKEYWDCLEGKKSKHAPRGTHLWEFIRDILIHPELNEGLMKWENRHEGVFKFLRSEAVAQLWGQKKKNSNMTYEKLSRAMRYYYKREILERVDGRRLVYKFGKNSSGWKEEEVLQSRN
Particulars: protein: recombinant; tags: N-terminal GST; dsDNA, one strand shown. The essentials:
as §1

Assay [18] deals with CRX (Homo sapiens, UniProt O43186 1-299). Particulars: protein: recombinant; tags: N-terminal GST; dsDNA, one strand shown. The essentials: as §1
Assay [19] deals with ETV1 (Homo sapiens, UniProt P50549 1-477). Particulars: protein: recombinant; tags: N-terminal GST; dsDNA, one strand shown. The essentials: as §1
Chain of ETV1 (P50549 whole entry): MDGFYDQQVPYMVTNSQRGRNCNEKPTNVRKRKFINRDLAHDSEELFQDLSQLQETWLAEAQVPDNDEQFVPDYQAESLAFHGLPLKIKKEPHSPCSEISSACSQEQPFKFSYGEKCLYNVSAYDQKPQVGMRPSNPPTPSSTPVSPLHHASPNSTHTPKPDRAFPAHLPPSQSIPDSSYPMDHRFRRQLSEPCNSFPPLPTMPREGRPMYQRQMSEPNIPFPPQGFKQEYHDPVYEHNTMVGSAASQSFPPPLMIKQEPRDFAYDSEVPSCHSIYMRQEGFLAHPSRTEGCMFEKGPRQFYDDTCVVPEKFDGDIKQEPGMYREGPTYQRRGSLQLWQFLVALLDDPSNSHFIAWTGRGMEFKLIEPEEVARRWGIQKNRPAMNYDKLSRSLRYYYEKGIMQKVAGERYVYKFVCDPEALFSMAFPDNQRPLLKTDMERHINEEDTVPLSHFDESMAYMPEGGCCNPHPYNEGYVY

Chain of CRX (O43186 whole entry): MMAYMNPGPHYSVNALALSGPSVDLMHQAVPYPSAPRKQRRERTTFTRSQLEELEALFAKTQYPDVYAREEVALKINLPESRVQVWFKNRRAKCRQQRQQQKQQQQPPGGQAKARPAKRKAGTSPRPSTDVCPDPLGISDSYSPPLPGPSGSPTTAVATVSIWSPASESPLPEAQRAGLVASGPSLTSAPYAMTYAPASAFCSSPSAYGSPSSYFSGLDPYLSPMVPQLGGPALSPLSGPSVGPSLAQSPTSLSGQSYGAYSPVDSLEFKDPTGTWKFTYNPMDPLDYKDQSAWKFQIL
Chain of ELF1 (P32519 whole entry): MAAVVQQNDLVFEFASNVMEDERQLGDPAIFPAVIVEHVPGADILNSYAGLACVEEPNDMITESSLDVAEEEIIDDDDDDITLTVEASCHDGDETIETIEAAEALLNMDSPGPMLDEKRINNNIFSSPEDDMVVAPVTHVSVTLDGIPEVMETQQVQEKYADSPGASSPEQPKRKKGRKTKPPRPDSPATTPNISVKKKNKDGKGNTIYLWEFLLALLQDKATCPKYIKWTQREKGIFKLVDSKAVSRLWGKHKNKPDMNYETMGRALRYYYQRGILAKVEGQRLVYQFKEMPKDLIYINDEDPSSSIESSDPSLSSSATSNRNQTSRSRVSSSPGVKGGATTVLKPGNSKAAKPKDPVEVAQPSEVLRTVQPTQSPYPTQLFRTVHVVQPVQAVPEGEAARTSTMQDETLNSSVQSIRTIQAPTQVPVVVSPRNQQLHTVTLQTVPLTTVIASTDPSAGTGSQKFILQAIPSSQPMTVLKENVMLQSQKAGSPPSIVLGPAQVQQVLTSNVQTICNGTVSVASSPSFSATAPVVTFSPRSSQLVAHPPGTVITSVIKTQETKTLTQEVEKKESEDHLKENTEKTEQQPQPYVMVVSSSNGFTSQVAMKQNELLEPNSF
Chain of HSF1 (Q00613 whole entry): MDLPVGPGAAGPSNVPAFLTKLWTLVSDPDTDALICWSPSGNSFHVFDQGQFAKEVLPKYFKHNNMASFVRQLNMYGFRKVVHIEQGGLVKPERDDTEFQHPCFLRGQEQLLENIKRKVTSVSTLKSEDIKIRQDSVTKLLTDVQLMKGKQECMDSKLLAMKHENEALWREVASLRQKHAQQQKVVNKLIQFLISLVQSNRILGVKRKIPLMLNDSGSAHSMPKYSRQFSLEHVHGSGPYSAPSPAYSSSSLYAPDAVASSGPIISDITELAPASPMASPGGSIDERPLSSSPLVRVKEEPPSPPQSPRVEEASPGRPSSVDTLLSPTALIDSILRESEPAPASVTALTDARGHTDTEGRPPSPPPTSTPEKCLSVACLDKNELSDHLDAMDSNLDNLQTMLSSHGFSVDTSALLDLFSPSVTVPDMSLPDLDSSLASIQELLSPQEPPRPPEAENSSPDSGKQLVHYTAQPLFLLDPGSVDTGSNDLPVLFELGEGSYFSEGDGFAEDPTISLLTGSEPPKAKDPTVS
Chain of SPIB (Q01892 whole entry): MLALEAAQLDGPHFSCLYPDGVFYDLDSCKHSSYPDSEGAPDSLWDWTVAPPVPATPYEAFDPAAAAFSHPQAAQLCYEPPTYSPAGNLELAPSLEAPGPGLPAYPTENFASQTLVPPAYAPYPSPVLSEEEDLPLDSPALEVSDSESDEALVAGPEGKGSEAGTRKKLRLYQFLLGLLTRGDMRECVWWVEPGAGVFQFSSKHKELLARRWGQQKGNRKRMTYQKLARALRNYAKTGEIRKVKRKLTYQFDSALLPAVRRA
Chain of ELF4 (Q99607 whole entry): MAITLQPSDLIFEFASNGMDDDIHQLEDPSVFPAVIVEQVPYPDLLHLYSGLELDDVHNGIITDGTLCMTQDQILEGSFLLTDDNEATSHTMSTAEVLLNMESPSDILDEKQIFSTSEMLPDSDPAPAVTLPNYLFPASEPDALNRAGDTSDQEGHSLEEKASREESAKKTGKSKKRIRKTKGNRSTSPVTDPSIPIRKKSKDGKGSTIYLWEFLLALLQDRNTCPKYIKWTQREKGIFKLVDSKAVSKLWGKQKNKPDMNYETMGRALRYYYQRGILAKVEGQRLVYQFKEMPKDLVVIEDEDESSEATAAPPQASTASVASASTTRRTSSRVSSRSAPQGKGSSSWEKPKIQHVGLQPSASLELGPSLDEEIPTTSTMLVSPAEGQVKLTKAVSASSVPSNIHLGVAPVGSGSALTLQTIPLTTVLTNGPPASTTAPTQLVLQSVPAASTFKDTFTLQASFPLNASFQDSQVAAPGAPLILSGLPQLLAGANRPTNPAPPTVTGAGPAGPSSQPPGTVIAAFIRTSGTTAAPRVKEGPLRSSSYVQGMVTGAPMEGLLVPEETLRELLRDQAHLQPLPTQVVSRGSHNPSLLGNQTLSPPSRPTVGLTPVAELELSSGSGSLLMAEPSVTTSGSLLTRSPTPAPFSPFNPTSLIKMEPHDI
Chain of ETV5 (P41161 whole entry): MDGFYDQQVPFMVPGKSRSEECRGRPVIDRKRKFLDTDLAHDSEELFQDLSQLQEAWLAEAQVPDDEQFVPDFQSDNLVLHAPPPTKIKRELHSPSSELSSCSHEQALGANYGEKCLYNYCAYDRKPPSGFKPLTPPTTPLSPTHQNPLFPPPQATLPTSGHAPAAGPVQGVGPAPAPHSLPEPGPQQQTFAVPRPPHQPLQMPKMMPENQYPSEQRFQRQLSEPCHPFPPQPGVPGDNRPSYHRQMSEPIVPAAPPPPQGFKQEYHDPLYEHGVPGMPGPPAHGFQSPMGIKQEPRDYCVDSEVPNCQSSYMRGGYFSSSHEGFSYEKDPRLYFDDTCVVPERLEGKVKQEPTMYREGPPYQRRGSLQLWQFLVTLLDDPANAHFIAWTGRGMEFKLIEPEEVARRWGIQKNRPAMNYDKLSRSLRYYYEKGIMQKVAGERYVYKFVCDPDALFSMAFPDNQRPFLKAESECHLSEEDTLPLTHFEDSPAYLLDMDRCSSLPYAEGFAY

For the sequence TTGATT, the binding signal was 1.48 fold enrichment (6-mer frequency, TF over GST control) in [1]; 1.32 fold enrichment (6-mer frequency, TF over GST control) in [2]; 1.31 fold enrichment (6-mer frequency, TF over GST control) in [3]; 1.29 fold enrichment (6-mer frequency, TF over GST control) in assay [4]; 1.29 fold enrichment (6-mer frequency, TF over GST control) in assay [5]; 1.26 fold enrichment (6-mer frequency, TF over GST control) in assay [6]. The binding signal in assay [7] was 1.18 fold enrichment (6-mer frequency, TF over GST control); in assay [8], 1.26 fold enrichment (6-mer frequency, TF over GST control); in assay [9], 1.2 fold enrichment (6-mer frequency, TF over GST control); in [10], 1.18 fold enrichment (6-mer frequency, TF over GST control); in assay [11] it was 1.14 fold enrichment (6-mer frequency, TF over GST control); in [12] it was 1.32 fold enrichment (6-mer frequency, TF over GST control). Further, the binding signal in assay [13] is 1.35 fold enrichment (6-mer frequency, TF over GST control); in assay [14], 1.25 fold enrichment (6-mer frequency, TF over GST control); in assay [15], 1.29 fold enrichment (6-mer frequency, TF over GST control); in assay [16], 1.32 fold enrichment (6-mer frequency, TF over GST control); in [17], 1.25 fold enrichment (6-mer frequency, TF over GST control); in assay [18], 1.48 fold enrichment (6-mer frequency, TF over GST control). Also, in assay [19], the binding signal was 1.27 fold enrichment (6-mer frequency, TF over GST control).

These data come from paper PMC7862700, “An all-to-all approach to the identification of sequence-specific readers for epigenetic DNA modifications on cytosine”.
